Reference: PubChem BioAssay (NCATS)
Results filed as inconclusive are left out. Activity calls are given as the source filed them. Unless noted, the call rests on the fitted dose curve.

Test system: not listed separately
Assay: qHTS for Inhibitors of the Functional Ribonucleoprotein Complex (vRNP) of Lymphocytic Choriomeningitis Arenaviruses (LCMV): Viability assay - alamar blue signal for LCMV Primary Screen (AID 1347085; calls by dose curve; tested in HEK293 reporter line; further: nearly all actives have a fitted effect of over 80% in size)
Details: alamar blue viability counter-screen, LCMV vRNP screen cells; series mostly up to 57.5 µM; activity change, negative = lower viability: at the top concentration
On the % scale 0 is the no-effect control and ±100 the full control effect; potency means the concentration at half of the fitted maximal effect.

Structure (SMILES) | Potency | activity change, negative = lower viability
O=c1ccc2ccc(O)c(O)c2o1 | inactive | 
C=C1C(=O)OC2CC3(C)OC3CCC(C)=CC(OC(C)=O)C12 (stereo unspecified) |  | -7.27% (inactive)
CCOC(=O)N[C@@H]1CC[C@@H]2[C@@H](C1)C[C@H]1C(=O)O[C@H](C)[C@H]1[C@@H]2C=Cc1ccc(-c2cccc(F)c2)cn1 | 5.44 µM (active) | 
NC(=O)c1ncn([C@@H]2O[C@H](CO)[C@@H](O)[C@@H]2O)n1 |  | -28.4% (inactive)
CCC1(O)C(=O)OCc2c1cc1n(c2=O)Cc2cc3cc(O)ccc3nc2-1 (stereo unspecified) | 0.1 µM (active) | 
CC=CC[C@@H](C)C(=O)[C@H]1C(=O)N[C@@H](C(C)C)C(=O)N(C)CC(=O)N(C)[C@@H](CC(C)C)C(=O)N[C@@H](C(C)C)C(=O)N(C)[C@@H](CC(C)C)C(=O)N[C@@H](C)C(=O)N[C@H](C)C(=O)N(C)[C@@H](CC(C)C)C(=O)N(C)[C@@H](CC(C)C)C(=O)N(C)[C@@H](C(C)C)C(=O)N1C |  | 15.3% (inactive)
CC(C)=CCCC(C)=CCCC(C)=CCCC(C)=CCCC(C)=CCCC(C)=CCCC(C)=CCCC(C)=CCCC(C)=CCO | 21.7 µM (active) | 
COC1CCC(OC2CC(C3(C)CCC4(CC(O)C(C)C(C(C)/C=C(\C)C(=O)C(C)CC(C)C(=O)O)O4)O3)OC3(OC(C4OC(O)(CO)C(C)CC4C)CC3C)C2C)OC1C (stereo unspecified) |  | -53.1% (inactive)

Target: Nucleoprotein (Lymphocytic choriomeningitis virus (strain Armstrong)) (UniProt P09992)
Sequence (P09992 whole entry, looked up): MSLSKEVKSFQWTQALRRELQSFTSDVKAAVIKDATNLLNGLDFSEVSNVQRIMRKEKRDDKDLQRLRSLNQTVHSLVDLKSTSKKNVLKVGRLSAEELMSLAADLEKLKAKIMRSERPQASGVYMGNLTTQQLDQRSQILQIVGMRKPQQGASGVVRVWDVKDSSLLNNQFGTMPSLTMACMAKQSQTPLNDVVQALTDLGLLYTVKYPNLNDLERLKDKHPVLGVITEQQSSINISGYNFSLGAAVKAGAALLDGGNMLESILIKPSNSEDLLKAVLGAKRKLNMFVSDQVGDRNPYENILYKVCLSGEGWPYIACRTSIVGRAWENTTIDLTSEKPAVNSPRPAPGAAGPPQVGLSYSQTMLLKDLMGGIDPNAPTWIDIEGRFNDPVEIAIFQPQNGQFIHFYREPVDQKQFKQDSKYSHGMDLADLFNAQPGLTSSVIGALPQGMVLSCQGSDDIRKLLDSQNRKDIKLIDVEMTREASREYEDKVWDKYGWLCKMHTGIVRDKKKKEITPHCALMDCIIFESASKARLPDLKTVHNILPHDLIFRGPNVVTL
Assay: qHTS for Inhibitors of the Functional Ribonucleoprotein Complex (vRNP) of Lymphocytic Choriomeningitis Arenaviruses (LCMV): LCMV Primary Screen - GLuc reporter signal (AID 1347086); further: nearly all actives have a fitted effect of over 70% in size
Details: LCMV minigenome vRNP cell assay, Gaussia luciferase reporter; series mostly up to 57.5 µM; activity change, negative = inhibition: at the top concentration

Structure (SMILES) | activity change, negative = inhibition | Potency
Cc1ccn(-c2ccc(-c3ncco3)cc2)c(=O)c1-c1ccc2nc(N)ncc2c1 | 6.07% (inactive) | 
CNC1CCC(N(Cc2cccc(-c3ccncc3)c2)C(=O)c2sc3ccccc3c2Cl)CC1 (stereo unspecified) |  | 10.9 µM (active)
Cc1cc(C(=O)N2CCN(c3cccc(Cl)c3)CC2)n(-c2ccccc2)n1 |  | 6.85 µM (active)
C[C@]12CC[C@@H]3c4ccc(O)cc4CC[C@H]3[C@H]1CC[C@H]2O |  | 1.22 µM (active)
COc1ccc(C=Cc2cc(OC)c(OC)c(OC)c2)cc1NC(=O)[C@H](N)CO | -85.5% (inactive) | 
CS(=O)(=O)N1CCc2c(-c3cnc(N)nc3)nc(N3CCOCC3)nc21 | -23.4% (inactive) | 
c1cc(N[C@@H]2CCNC2)nc(-c2cnc3ccc(-c4cn[nH]c4)cn23)c1 | -27.2% (inactive) | 
CC(C)CNc1ccnc(NCc2csc(-c3ccccc3)n2)n1 |  | 15.3 µM (active)
NC(=O)N1CCC(CC(=O)N2CCC([C@H]3c4ncc(Br)cc4CCc4cc(Cl)cc(Br)c43)CC2)CC1 |  | 12.2 µM (active)
C[C@@H]1COC(Nc2ccc3ncnc(Nc4ccc(OCc5nccs5)c(Cl)c4)c3c2)=N1 |  | 1.22 µM (active)
COCCOc1ccc2c(c1)ncn2-c1ccc2cccc(N3CCC(N)CC3)c2n1 | -43.7% (inactive) | 
c1ccc2c(Cc3c[nH]c4ccccc34)c[nH]c2c1 |  | 13.7 µM (active)
NC(=O)Nc1cc(-c2ccc(CN3CCOCC3)cc2)sc1C(N)=O | -40.4% (inactive) | 
CNC(=O)c1ccc(Nc2cc(Nc3ccccc3S(=O)(=O)C(C)C)c3cc[nH]c3n2)nc1 |  | 27.3 µM (active)
O=C(Nc1cccc(Br)c1)c1cccc(S(=O)(=O)N2CCCCCC2)c1 |  | 15.3 µM (active)

Test system: not listed separately
Assay: Cytotoxicity counterscreen for inhibitors of SARS-CoV-2 cell entry (AID 1645845); further: nearly all actives have a fitted effect of over 50% in size
Details: cell viability (SARS-CoV-2 entry assay cells); series mostly up to 57.1 µM; activity change, negative = cytotoxicity: at the top concentration
In short: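 48 h compound treatment (after 1 h preincubation), HEK293-ACE2 cells, 37 C/5% CO2; ATP luminescence endpoint; normalized to cell wells and media blanks.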

Structure (SMILES) | outcome | activity change, negative = cytotoxicity | Potency
COc1cc2ncnc(Nc3cccc(Br)c3)c2cc1OC | inactive |  | 
Cc1ccn(-c2ccc(-c3ncco3)cc2)c(=O)c1-c1ccc2nc(N)ncc2c1 |  | -16.4% (inactive) | 
C[C@@H](NC(=O)c1ncnc(N)c1Cl)c1ncc(C(=O)Nc2cc(C(F)(F)F)c(Cl)cn2)s1 |  | -4.51% (inactive) | 
Cc1cc(C(=O)N2CCN(c3cccc(Cl)c3)CC2)n(-c2ccccc2)n1 |  | -29.2% (inactive) | 
Cc1c(Cn2c(C)nc3c(C(=O)O)cc(N4CCOCC4)cc32)cccc1C(F)(F)F | inactive |  | 
CS(=O)(=O)N1CCc2c(-c3cnc(N)nc3)nc(N3CCOCC3)nc21 |  |  | 3.55 µM (active)
CN(C)N=Nc1nc[nH]c1C(N)=O |  | -20.9% (inactive) | 
c1cc(N[C@@H]2CCNC2)nc(-c2cnc3ccc(-c4cn[nH]c4)cn23)c1 |  |  | 31.6 µM (active)
CC(C)CNc1ccnc(NCc2csc(-c3ccccc3)n2)n1 |  |  | 22.4 µM (active)
Cn1cc(C2=C(c3c4n(c5ccccc35)CCC(CN)C4)C(=O)NC2=O)c2ccccc21 (stereo unspecified) |  | -8.45% [at 11.3 µM] (inactive) | 
C[C@@H]1COC(Nc2ccc3ncnc(Nc4ccc(OCc5nccs5)c(Cl)c4)c3c2)=N1 |  |  | 31.6 µM (active)
C#Cc1cccc(Nc2ncnc3cc(OCCOC)c(OCCO)cc23)c1 |  | -14.7% (inactive) | 
CCOC(=O)C1=C(C)NC(=S)NC1c1cccc(O)c1 (stereo unspecified) | inactive |  | 
Cc1c(NC(=O)OC[C@@H]2COCCN2)cn2ncnc(Nc3ccc4c(cnn4Cc4cccc(F)c4)c3)c12 | inactive |  | 
c1ccc2c(Cc3c[nH]c4ccccc34)c[nH]c2c1 |  | -25.9% (inactive) | 
NC(=O)Nc1cc(-c2ccc(CN3CCOCC3)cc2)sc1C(N)=O |  | 0.399% (inactive) | 
Cc1cnc(Nc2ccc(CN3CCOCC3)cc2)nc1Nc1cccc(S(=O)(=O)NC(C)(C)C)c1 |  |  | 12.6 µM (active)
CC1=C(CC(=O)O)c2cc(F)ccc2C1=Cc1ccc(S(C)=O)cc1 (stereo unspecified) | inactive |  | 
